Among the test systems are DU-145 prostate; K-562 leukemia; MALME-3M melanoma; MDA-MB-231 breast; RXF 393 renal; SF-268 CNS; SF-295 CNS; SF-539 CNS; UACC-257 melanoma; HCT-15 colon; HT29 colon; SNB-75 CNS; SNB-19 CNS; U251 CNS; PC-3 prostate; SK-MEL-5 melanoma; UACC-62 melanoma; LOX IMVI melanoma; SK-MEL-28 melanoma.
Holding throughout (test): NCI-60 one-dose screen, 48 h (100 = growth as untreated, 0 = no growth, -100 = all killed)
What all share (details): 10 µM unless noted

About 83,000 compounds went through this panel and 20% of them were active in at least one assay; those are over-represented in the sample as a whole.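 Single-dose data. Exposure time 48 hours. Values below 10 considered active.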 A number with no mark means an inactive call. The source made the active and inactive calls.

Our source for the growth values is PubChem BioAssay (NCI).

In the case of `COc1ccc(-c2nc3ccccn3c2/C=C/C(=O)c2cc(OC)c(OC)c(OC)c2)cc1`, the growth in the assay on DU-145 prostate was 58.1%; in the assay on K-562 leukemia, 49.8%; with MALME-3M melanoma, 43.3%; in the assay with MDA-MB-231 breast, 42.1%; in the assay with RXF 393 renal, 43.9%; with SF-268 CNS, 38.2%. For the same compound, the growth with SF-295 CNS is 123%; in the assay on SF-539 CNS, 8.84% (active); with UACC-257 melanoma, 55.3%; with HCT-15 colon it was 50.4%; in the assay with HT29 colon it was 45.2%; in the assay with SNB-75 CNS, 44.3%. Moreover, the growth with SNB-19 CNS was 72.4%; in the assay on U251 CNS, 36%; with PC-3 prostate it was 56.2%; in the assay on SK-MEL-5 melanoma it was 26.9%; in the assay on UACC-62 melanoma it was 45.2%; in the assay on LOX IMVI melanoma it was 44.2%. Besides, in the assay with SK-MEL-28 melanoma, the growth was 41.1%.

As to `COc1ccc(C2CC(c3ccc4ccccc4c3)=NN2c2nc(O)c(C3=c4cc(Cl)ccc4=NC3=O)s2)cc1` (configuration not stated), the growth is -20.7% (active) with DU-145 prostate; -27.2% (active) in the assay with K-562 leukemia; -54.3% (active) with MALME-3M melanoma; -38.6% (active) with MDA-MB-231 breast; -67.3% (active) in the assay with RXF 393 renal; -33.6% (active) in the assay on SF-268 CNS. Also, the growth with SF-295 CNS is -61.9% (active); in the assay on SF-539 CNS, -52.5% (active); in the assay with UACC-257 melanoma, -50.8% (active); in the assay with HCT-15 colon, -33.4% (active); in the assay on HT29 colon, -46.5% (active); in the assay on SNB-75 CNS, -51.5% (active). Besides, the growth is 3.08% (active) with SNB-19 CNS; -94.6% (active) in the assay with U251 CNS; -44.4% (active) in the assay with PC-3 prostate; -95.2% (active) in the assay with SK-MEL-5 melanoma; -46.5% (active) in the assay on UACC-62 melanoma; -75.7% (active) in the assay with LOX IMVI melanoma. Further, the growth in the assay with SK-MEL-28 melanoma is -18.8% (active).

On to `O=C(Nc1cccc2[nH]c(C(F)(F)F)nc12)c1cc(Cl)ccc1Cl`, for which the growth was 53.7% in the assay with DU-145 prostate; 19.8% in the assay on K-562 leukemia; 16.1% with MALME-3M melanoma; 40.6% with MDA-MB-231 breast; 41.1% with RXF 393 renal; 44.6% with SF-268 CNS. In addition, the growth in the assay with SF-295 CNS was 29.2%; in the assay on SF-539 CNS it was 52.9%; in the assay on UACC-257 melanoma, 28.7%; with HCT-15 colon, 29.2%; in the assay on HT29 colon, 52.1%; in the assay on SNB-75 CNS, 75.6%. Moreover, the growth in the assay on SNB-19 CNS was 32.3%; in the assay with U251 CNS, 15.8%; with PC-3 prostate, 15.5%; in the assay with SK-MEL-5 melanoma, -47.5% (active); in the assay on UACC-62 melanoma, 20.5%; in the assay with LOX IMVI melanoma, 38.1%. Further, the growth in the assay on SK-MEL-28 melanoma was 44.3%.

Turning to `Nc1c(C(=O)c2ccc(Cl)s2)sc2nc3c(cc12)CCCC3`, the growth with DU-145 prostate is 110%; in the assay with K-562 leukemia, 101%; in the assay on MALME-3M melanoma, 100%; in the assay with MDA-MB-231 breast, 108%; with RXF 393 renal, 113%; in the assay with SF-268 CNS, 104%. Besides, the growth in the assay with SF-295 CNS was 102%; in the assay on SF-539 CNS, 96.8%; with UACC-257 melanoma it was 105%; in the assay on HCT-15 colon, 107%; in the assay with HT29 colon it was 94.2%; in the assay with SNB-75 CNS it was 103%. For the same compound, the growth is 105% with SNB-19 CNS; 97.8% with U251 CNS; 88.4% in the assay on PC-3 prostate; 96.8% with SK-MEL-5 melanoma; 106% in the assay with UACC-62 melanoma; 96.8% in the assay with LOX IMVI melanoma. The growth in the assay with SK-MEL-28 melanoma was 119%.

Take `COc1ccc(OC)c(Nc2nc3nonc3nc2Nc2cccc(Br)c2)c1`: the growth in the assay with DU-145 prostate was 26%; in the assay with K-562 leukemia it was 10.2%; with MALME-3M melanoma it was 11.3%; in the assay on MDA-MB-231 breast it was -8.18% (active); in the assay on RXF 393 renal, 23.7%; in the assay on SF-268 CNS, 21.1%. Also, the growth with SF-295 CNS was -19.3% (active); in the assay on SF-539 CNS it was -7.16% (active); with UACC-257 melanoma, -12.5% (active); in the assay with HCT-15 colon, 13.1%; with HT29 colon, 3.47% (active); in the assay with SNB-75 CNS, 3.07% (active). For the same compound, the growth in the assay on SNB-19 CNS is 14.6%; in the assay with U251 CNS it was 3.05% (active); with PC-3 prostate, 1.15% (active); with SK-MEL-5 melanoma it was -47.8% (active); in the assay on UACC-62 melanoma, 18.7%; with LOX IMVI melanoma, 4.56% (active). Further, the growth with SK-MEL-28 melanoma is 30.2%.

`C=C(C=O)C1CCC2(C(=O)O)CCC3(C)C(CCC4C5(C)CCC(O)C(C)(C)C5CCC43C)C12` (configuration not stated): the growth with DU-145 prostate is -38.4% (active); in the assay on K-562 leukemia it was 13.6%; with MALME-3M melanoma, 1.55% (active); in the assay on MDA-MB-231 breast, 32.6%; in the assay with RXF 393 renal, -63.7% (active); with SF-268 CNS, 24.3%. Besides, the growth in the assay with SF-295 CNS was -6.97% (active); in the assay on SF-539 CNS it was -43.4% (active); with UACC-257 melanoma, -46.4% (active); with HCT-15 colon it was -15.1% (active); with HT29 colon it was 3.49% (active); with SNB-75 CNS, 47.1%. Moreover, the growth with SNB-19 CNS is 66.3%; with U251 CNS, 6.78% (active); in the assay on PC-3 prostate, 20.4%; in the assay with SK-MEL-5 melanoma, -96.9% (active); with UACC-62 melanoma, -84.2% (active); with LOX IMVI melanoma it was -74.1% (active). In addition, the growth with SK-MEL-28 melanoma is -30.8% (active).

Take `COc1ccc(-c2nc3ncccn3c2/C=C/C(=O)c2cc(OC)c(OC)c(OC)c2)cc1`: the growth with DU-145 prostate was 2.9% (active); in the assay with K-562 leukemia it was 6.79% (active); in the assay with MALME-3M melanoma, 61.8%; in the assay with MDA-MB-231 breast, 21.1%; with RXF 393 renal, -24.4% (active); with SF-268 CNS, 13.4%. Also, the growth is -31.5% (active) with SF-295 CNS; -87.2% (active) in the assay with SF-539 CNS; 41.2% in the assay with UACC-257 melanoma; 9.73% (active) in the assay with HCT-15 colon; 6.11% (active) in the assay on HT29 colon; 9.26% (active) in the assay with SNB-75 CNS. The growth with SNB-19 CNS was 10.9%; with U251 CNS, -16.8% (active); in the assay with PC-3 prostate, 19%; in the assay on SK-MEL-5 melanoma, -83.2% (active); with UACC-62 melanoma it was -17% (active); with LOX IMVI melanoma, 0.0444% (active). Further, the growth with SK-MEL-28 melanoma was -47.4% (active).

`Cc1csc(NC(=O)c2sc3nc(-c4cccs4)ccc3c2N)n1`: the growth was 96.4% with DU-145 prostate; 90.2% with K-562 leukemia; 99.6% in the assay with MALME-3M melanoma; 93.4% with MDA-MB-231 breast; 107% in the assay with RXF 393 renal; 102% in the assay with SF-268 CNS. Further, the growth is 99.7% in the assay on SF-295 CNS; 96.9% with SF-539 CNS; 109% with UACC-257 melanoma; 102% in the assay with HCT-15 colon; 102% with HT29 colon; 102% with SNB-75 CNS. For the same compound, the growth in the assay on SNB-19 CNS was 112%; with U251 CNS it was 91.3%; in the assay on PC-3 prostate it was 82.6%; with SK-MEL-5 melanoma, 92.2%; in the assay on UACC-62 melanoma it was 98.2%; with LOX IMVI melanoma it was 95.1%. In addition, the growth with SK-MEL-28 melanoma was 115%.
